SMILES strings stand for the structures. Screen size: about 52,000 compounds; about 1,700 (3.3%) were called active. This is one part of a sample in which actives are shown more often than they occur. Values without a mark were called inactive. Rule as the data show it: active = survival mostly below about 52% (no sharp cut-off); inactive = mostly above about 56%.

In this assay the test system is Wild type. Briefly: growth inhibition of S. aureus wild type versus tarO mutant, primary screen, teichoic acid synthesis inhibitors, RN4220, OD600 (AID 463173). The note with it: S. aureus RN4220 wild type/DeltatarO growth, OD600, 18 h, active compounds read low, screened at 18.75 µg/mL (by protocol).
For `Cc1ccc(Cl)cc1N1CCN(C(=O)c2ccc3c(Cl)c4c(nc3c2)CCCC4)CC1`, the survival is 29%. Turning to `Cc1ccc(-c2nn(CC(=O)NC3CCCCC3)c3c2cnc2ccccc23)cc1`, the survival is 75%. Turning to `Cc1ccccc1C(=O)Nc1sc2c(c1C(=O)O)CCC(C(C)(C)C)C2` (configuration not stated), the survival was 6% (active). With `O=C(NCCCO)C(=O)NCC(c1ccc2c(c1)OCO2)N1CCOCC1` (configuration not stated), the survival is 10% (active). As to `COc1ccc(N2CCN(C(c3ccccc3)c3nnc(-c4ccccc4Cl)o3)CC2)cc1` (configuration not stated), the survival was 22%. As to `CCOC(=O)c1ccc(Nc2cc(-c3ccccc3)nc(C)n2)cc1`, the survival is 83%. Regarding `COc1ccccc1N1CCN(c2nc3ccc(C)cc3n3nnnc23)CC1`, the survival was 133%. For the molecule `O=C(NCC1CCCCC1)C1CCCN1C(=O)NC1CCCCC1` (configuration not stated), the survival was 106%.

On to `COc1ccc(F)cc1S(=O)(=O)NCCc1sc2nc(-c3ccc(F)cc3)nn2c1C`, for which the survival is 57%. Turning to `CCc1ccc(S(=O)(=O)Nc2cc3c(cc2C)n(C)c(=O)c(=O)n3C)cc1`, the survival is 57%.

As to `c1cc2c(cc1CNC1CCCC1)OCO2`, the survival was 104%. The same measure for `CCCCOc1ccc(Cn2c(=O)sc3ccccc32)cc1OC`: -5% (active); for `COc1ccc(Cn2c(CNS(=O)(=O)c3ccc(C)c(C)c3)nc3cccnc32)cc1`: -1% (active); for `Cc1ccc(-n2ncc(C(=O)NCc3cccs3)c2C2CCN(C(=O)OC(C)(C)C)CC2)cc1C`: 90%. As to `COc1cc2oc(=O)c(CC(=O)N3CCCCC3)c(C)c2cc1Cl`, the survival is 84%. Regarding `COc1ccc(/C=C/c2nc(-c3ccccc3O)n(-c3ccccc3)n2)cc1OC`, the survival is 8% (active). Consider `CCc1ccc(C2C(C(=O)Nc3ccc(Cl)cc3)=C(C)Nc3ncnn32)cc1` (configuration not stated), for which the survival was 59%.

As to `CCOC(=O)c1cccc(NC(=O)NCc2cccn2Cc2ccccc2)c1`, the survival was 123%. For `Cc1ccc(Cl)cc1NC(=O)CN1C(=O)C(C)(C)c2cc(S(=O)(=O)N3CCCCC3)ccc21`, the survival was 1% (active).

For the molecule `CC(C)(C)c1ccc(C(=O)NC2CCNCC2)cc1`, the survival is 108%. Turning to `CC(C)CCSc1nnc2n(-c3ccccc3)c(=O)c3c4c(sc3n12)CC(C)CC4` (configuration not stated), the survival is 76%. As for `Cc1cccc(-c2nc(SCCCOc3ccccc3Cl)n3[nH]c(=O)cc3n2)c1`, the survival was 65%. As to `O=C(NCCCN1CCCCC1)c1ccc2c(c1)sc1nc(-c3ccc(F)cc3)cn12`, the survival is 43%. For `CCOC(=O)c1c(Nc2ccccc2)nnc(-c2ccccc2)c1-c1ccccc1`, the survival is 5% (active).

With `O=C(NCc1ccccc1F)C(=O)NCC(c1ccco1)S(=O)(=O)c1ccccc1` (configuration not stated), the survival was -6% (active).

In the case of `CCCCN(CCCNC(=O)c1cc(Nc2ccc(OC)c(OC)c2)nc2ccccc12)Cc1ccccc1`, the survival is 79%.

`CN1CCN(C(CNC(=O)C(=O)Nc2ccc(F)cc2)c2cccnc2)CC1` (configuration not stated): the survival is 96%. With `CC1CCN(S(=O)(=O)c2ccc3nc(N4CCN(c5ccccc5)CC4)ccc3c2)CC1`, the survival was 77%. On to `CC(C)CCOc1ccc(Cn2c(=O)oc3ccccc32)cc1`, for which the survival is 121%.

`Cc1nc(-c2ccccc2)sc1-c1ccc(SCC(=O)Nc2ccc(F)cc2F)nn1`: the survival was 30%. In the case of `Cn1c(-c2ccccc2)nc2cc(N)ccc21`, the survival is 105%.

On to `COc1ccc(OC)c(NC(=O)CCCOc2cc(=O)n(C)c3ccccc23)c1`, for which the survival was 64%.

Consider `CCCCN(Cc1ccccc1)C(=O)c1oc(=O)c2ccccc2c1-c1ccc(C)cc1`, for which the survival was 0% (active). In the case of `COCc1[nH]nc2c1C(c1ccccc1C(F)(F)F)C(C#N)=C(N)O2` (configuration not stated), the survival was 114%.

For `COc1ccc(C(=O)c2cnc3ccc(C)cc3c2S(=O)(=O)c2ccccc2)cc1`, the survival is 79%. As to `CCOc1ccc(-n2c(=O)c3c(C)c(C)sc3n(Cc3ccc(C(C)(C)C)cc3)c2=O)cc1`, the survival was 19% (active). As to `Cc1cccc2nc(Cn3c(=O)n(-c4ccc(Cl)cc4)c(=O)c4c5c(sc43)CCC5)cc(=O)n12`, the survival was 121%. For `O=C(CCn1c(=O)c2cccn2c2cccnc21)NCc1ccccc1Br`, the survival is 93%.

Consider `CS(=O)(=O)c1oc(-c2ccc(F)cc2)nc1S(=O)(=O)c1ccc(Cl)cc1`, for which the survival was -1% (active).

For the molecule `c1ccc(CNc2nnnn2-c2ccccc2)cc1`, the survival is 106%. The same measure for `Cc1ccc(S(=O)(=O)C2(C(=O)Nc3ccc(C)c(Cl)c3)CC2)cc1`: 4% (active). As for `CC1CCN(c2nc(-c3ccc(C(C)(C)C)cc3)nc3ccccc23)CC1`, the survival was 3% (active).

For the molecule `CN(C(=O)CSc1nc2ccc(NC(=O)c3cccs3)cc2s1)c1ccccc1`, the survival is 77%. `COc1ccc(-c2nc3ccccc3o2)cc1NC(=O)c1ccc(-c2ccc(Br)cc2)o1`: the survival was 73%. Next, `CCN1C(=O)SC(CC(=O)O)C1=O` (configuration not stated): 99%; `Cc1c(C(=O)Nc2ccc(F)c(Cl)c2)sc2nc3n(c(=O)c12)CCC3`: 81%; `Cc1ccc(-c2nnc(Nc3ccc(Br)cc3)c3ccccc23)cc1S(=O)(=O)N1CCCCC1`: 89%. On to `CCCCNC(=O)c1sc2ncccc2c1-n1cccc1`, for which the survival was 47%.

`CCOc1ccc(N(CC)C(=O)CCc2nc(-c3ccccc3F)no2)cc1`: the survival was 39%. Take `COc1ccc(Cl)cc1NC(=O)CCC(=O)N1CCOc2ccccc21`: the survival is 83%. For the molecule `Cc1oc(-c2ccccc2)nc1CSc1nnc(C)n2c1cc1sccc12`, the survival is 83%. Regarding `Cc1cc(C(=O)Nc2ccc(C(C)C)cc2)c2c(C)nn(-c3ccccc3)c2n1`, the survival is 80%. With `CCc1ccc2nc(N3CCCC3)c(C#N)cc2c1`, the survival was 108%. With `CCOc1ccc(NC(=O)c2c(NC(=O)Cc3ccccc3)sc3c2CCCC3)cc1`, the survival is 69%. For the molecule `CN(C)c1ccc(CNC(=O)CCCn2ccc3cc(S(=O)(=O)N4CCCC4)ccc32)cc1`, the survival is 0% (active). Next, `CCOC(=O)c1cc(-c2ccccc2)n(-c2cccc(C(=O)Nc3cc(OC)cc(OC)c3)c2)c1C`: 88%; `CC(C)NS(=O)(=O)c1ccc(OCC(=O)N2CCN(c3ccccc3F)CC2)cc1`: 89%; `CCC(C)NC(=O)c1sc2nc(C)c(C(=O)Nc3ccc(Cl)cc3)c(-c3ccc(Br)cc3)c2c1N` (configuration not stated): 106%. The same measure for `CC1CCN(c2nc3ccccc3nc2C(F)(F)F)CC1`: 78%. Consider `CCOC(=O)C1=C(C)NC(=O)NC1c1c(O)ccc2ccccc12` (configuration not stated), for which the survival was 111%. With `COc1ccccc1CCNC(=O)Cn1ccc2cc(S(=O)(=O)N3CCCCC3)ccc21`, the survival was 87%.

Turning to `Cc1ccc(C2Nc3ccccc3-n3c(-c4ccccc4)c4c(=O)n(C)c(=O)n(C)c4c32)o1` (configuration not stated), the survival was 74%. Turning to `Cc1ccccc1Cn1nnc2c(=O)[nH]c(C3CCN(C(=O)c4ccccc4)CC3)nc21`, the survival is 25%.

Take `Nc1ccc(N2CCN(c3ncc(C(F)(F)F)cc3Cl)CC2)c(C(F)(F)F)c1`: the survival is -14% (active). The same measure for `CCOC(=O)CN(Cc1ccccc1)C(C(=O)NC1CCCCC1)c1ccccc1` (configuration not stated): -2% (active); for `O=C(CC1(O)C(=O)N(CCc2ccccc2)c2ccc(Br)cc21)c1ccccc1` (configuration not stated): 15%; for `Cc1ccc(CNC(=O)CN2N=C(c3ccc(C)cc3)CCC2=O)cc1`: 80%. In the case of `CCCCN(CC)C(=O)CSc1nc2n[nH]c(C)c2c(=N)n1-c1cccc(C)c1`, the survival is 78%. Next, `O=c1c2oc3ccccc3c2n(Cc2cccc(F)c2)c(=O)n1Cc1ccc2c(c1)OCO2`: 86%. The same measure for `CCOc1ccccc1NS(=O)(=O)c1ccc2c(c1)oc(=O)n2C`: 82%; for `COc1ccc(-c2nc3ccccc3o2)cc1NC(=O)C(C)Oc1ccc(Cl)cc1Cl` (configuration not stated): 8% (active); for `Cc1ccc(NC(=O)Cn2cc(S(=O)(=O)N3CCCC3)c(S(=O)(=O)N3CCCC3)c2)cc1F`: 126%.

On to `CCOc1ccc(C(=O)c2cn(CC(=O)Nc3cc(OC)ccc3OC)c3cc(OC)c(OC)cc3c2=O)cc1`, for which the survival was 68%.

As for `COc1ccc(CNC(=O)c2cccc(N3CCCS3(=O)=O)c2)cc1OC`, the survival is 63%. With `CN(c1ncnc2c1c(-c1ccccc1)cn2-c1cccc(Cl)c1)C1CCCCC1`, the survival was 89%. For `Cc1cccc(-c2nc3c4ccccc4nc(NCc4ccc(Cl)cc4)n3n2)c1`, the survival was 47%. For the molecule `Cc1cccc(CCn2c(=O)c3ccccc3n(Cc3cccc(F)c3)c2=O)c1`, the survival was 82%.

Consider `NCC(O)CN1CCN(Cc2ccccc2)CC1` (configuration not stated), for which the survival is 105%. For `CCOc1cc(C(=O)NCCc2csc3nc(-c4ccccc4F)nn23)cc(OCC)c1OCC`, the survival is 87%.

`Cc1cc(C)cc(Nc2cc(C(=O)NCc3ccccc3)c3ccccc3n2)c1`: the survival is 139%.

In the case of `CCN(C(=O)c1cc2c(=O)n(CC)c3ccccc3c2s1)c1cccc(C(F)(F)F)c1`, the survival is 89%. The same measure for `O=C(Nc1ccc2oc(-c3cccnc3)nc2c1)c1ccc(-c2cccc(OC(F)(F)F)c2)o1`: 80%; for `Cc1cc(C)cc(Nc2nc3ccccc3nc2-n2nc(C)cc2C)c1`: 8% (active); for `O=C(Nc1ccccc1)C(Cc1ccccc1)N1Cc2ccccc2C1=O` (configuration not stated): 90%. In the case of `COc1ccc(-c2nn3c(=O)cc(CN4CCN(C(=O)/C=C/c5ccccc5)CC4)nc3s2)cc1`, the survival was 72%. On to `Cc1ccc(N(O)C(=O)Nc2ccccc2)cc1`, for which the survival is 119%. The same measure for `O=C(CSc1nc2c([nH]c3ccccc32)c(=O)n1-c1ccccc1)N1CCCc2ccccc21`: 128%; for `CCOC(=O)c1cnc2c(C)c(Cl)ccc2c1Nc1ccc(N2CCOCC2)cc1`: 60%; for `Cc1cc(C)c(NC(=O)C(=O)NCCc2csc(-c3ccc(F)cc3)n2)c(C)c1`: 76%.

In the case of `CC1=C(C(=O)Nc2cccc(C)c2C)C2(CCCCC2)OC1=O`, the survival is 74%. For the molecule `COC(=O)CCN(C(=O)C1CCN(S(=O)(=O)c2c(C)noc2/C=C/c2ccccc2F)CC1)c1ccccc1`, the survival is 126%. Take `COc1ccccc1CNC(=O)c1cnc2sc(N3CCOCC3)nn2c1=O`: the survival was 153%. With `Cc1cc(C)n(-c2nc3cc(Cl)ccc3nc2N2CCN(c3cccc(C)c3C)CC2)n1`, the survival was -1% (active). Regarding `Cc1cc(C)cc(NC(=O)Cn2nnc(C(=O)NCc3ccccc3Cl)c2N)c1`, the survival is 77%. For the molecule `CCn1c(NCc2ccc(OC)c(OC)c2)nc2ccccc21`, the survival is 127%. Next, `Cc1ccc(C(=O)Nc2ccccc2)cc1S(=O)(=O)Nc1ccc(Br)cc1`: 7% (active); `Cc1ccccc1CNC(=O)c1ccc2c(c1)c(C)c(C)n2C`: 58%.

The values are drawn from PubChem BioAssay AID463173 (ICCB-Longwood Screening Facility, Harvard Medical School, 2010).
